PubChem BioAssay (NCATS)
“And” between values parts separate entries of the source, which are not always exact repeats. Equal entries are not always repeated. Results filed as inconclusive are left out. The source made the active and inactive calls. Unless noted, calls follow the shape of the dose curve; as a rule, active = well fitted curve in the direction sought with a large enough effect; inconclusive = small, poorly fitted or top-dose-only effect, or another doubt; inactive = no such curve, though single readings can be large; an effect the other way counts as inactive or inconclusive.

Key:
[1] = qHTS assay for small molecule disruptors of the mitochondrial membrane potential - 1 hr assay (AID 651754; calls by dose curve; also: % is scaled to controls: 0 for no effect and ±100 for the full control effect; nearly all actives have a fitted effect of over 35% in size)
Method in brief: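 Steps: seed HepG2 cells and let attach overnight; pin-transfer compound or vehicle; incubate 1 hr at 37C; add Mito-MPS dye for 30 min; read two-channel fluorescence for monomer and aggregate forms.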

[2] = biological target: Tumor necrosis factor (Homo sapiens) (UniProt P01375); test: qHTS assay to identify small molecules that stimulate Tumor Necrosis Factor-alpha (TNF-alpha) secretion (AID 651757; active = well fitted curve in the direction sought with a large enough effect in the signal ratio; the % refers to the signal ratio; also: 0% is about no effect)
Method in brief: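 Secreted TNF-alpha from compound-treated THP-1 cells (17 hrs, 37 C) was quantified with a homogeneous time-resolved fluorescence antibody assay.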

[3] = qHTS assay for environmental chemicals that activate the Aryl hydrocarbon Receptor (AhR) signaling pathway (AID 651777); settings: 1A2-DRE human hepatoma cells, luciferase, 24 h; activation: active compounds read high; also: % of control where 0% means no effect; nearly all actives have a fitted effect of over 15% in size
Method in brief: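 1A2-DRE human hepatoma reporter line; 1,200 cells/well; cmpd or DMSO 24 h, 37 C/5% CO2; One-Glo 30 min RT; luciferase lum.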

[4] = biological target: Peroxisome proliferator-activated receptor alpha (Homo sapiens) (UniProt Q07869); test: qHTS assay for small molecule agonists of the peroxisome proliferator-activated receptor alpha (PPARalpha) signaling pathway (AID 651778); settings: PathHunter PPARalpha complementation, chemiluminescence, 6 h; active compounds read high; also: % of control where 0% means no effect
Method in brief: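 Enzyme-fragment complementation assay in which ligand-bound PPARalpha translocates and forms an active enzyme that generates chemiluminescence. Cells were plated overnight, exposed to compound for 6 hr at 37 C, and then given detection reagent for 60 min at room temperature.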

[5] = biological target: Nuclear receptor ROR-gamma (Homo sapiens) (UniProt P51449); test: qHTS assay for small molecule antagonists of the retinoid-related orphan receptor gamma (ROR-gamma) signaling pathway (AID 651802);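 also: CHO cells with doxycycline-induced ROR-gamma expression; series mostly up to about 92 µM; % is scaled to controls: 0 for no effect and ±100 for the full control effect; nearly all actives have a fitted effect of over 60% in size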
Method in brief: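 Antagonism is scored as a fall in luminescence from a RORE-luciferase reporter in CHO cells expressing ROR under a TET-inducible promoter, measured 16hr after doxycycline induction in the presence of compound.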

[6] = qHTS assay for small molecule agonists of the antioxidant response element (ARE) signaling pathway measured by Nrf2-dependant transcriptional activity (AID 720636; active = well fitted curve in the direction sought with a large enough effect in the repeat runs; an effect the other way counts as inactive or inconclusive;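 also: HepG2 cells with an ARE-driven luciferase reporter; % of control where 0% means no effect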)
Method in brief: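 Cells: ARE-luc HepG2 with Nrf2-responsive luciferase. Medium contained 1% dialyzed FBS. Compound exposure lasted 16 hr at 37 C and 5% CO2, followed by ONE-Glo luciferase detection.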

[7] = qHTS assay for small molecule antagonists of the retinoid-related orphan receptor gamma (ROR-gamma) signaling pathway - cell viability counter screen (AID 720652; active = well fitted curve in the direction sought with a large enough effect in the repeat runs; an effect the other way counts as inactive or inconclusive;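 also: CHO reporter cells with doxycycline-induced ROR-gamma expression; series mostly up to about 92 µM; compound exposure lasted 16 hr before ATP read; % is scaled to controls: 0 for no effect and ±100 for the full control effect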)
Method in brief: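 Cytotoxicity is quantified via intracellular ATP (CellTiter-Glo luminescence) in doxycycline-induced CHO ROR response element-luciferase reporter cells treated with compound for 16 hr at 37 C, 5% CO2.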

[8] = qHTS assay for small molecule agonists of the antioxidant response element (ARE) signaling pathway measured by Nrf2-dependant transcriptional activity - cell viability counter screen (AID 720653; active = well fitted curve in the direction sought with a large enough effect in the repeat runs; an effect the other way counts as inactive or inconclusive; also: % is scaled to controls: 0 for no effect and ±100 for the full control effect); settings: ARE-bla HepG2 viability, CellTiter-Glo ATP luminescence, 16 h; active compounds read low
Method in brief: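 ARE-bla HepG2 cells treated with compounds for 16 h at 37C; this counter screen measures viability as intracellular ATP by CellTiter-Glo luminescence after 30 min at room temperature.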

[9] = qHTS assay for cell viability of HEK293 cells (AID 743288); settings: ATP luminescence (CellTiter-Glo), 18 h, active compounds read low; also: % is scaled to controls: 0 for no effect and ±100 for the full control effect; nearly all actives have a fitted effect of over 50% in size
Method in brief: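 HEK293 parental, 2,000 cells/well; ≥5 h pre-incubation 37 C; pintool compound addition; 18 h, 37 C; CellTiter-Glo 30 min RT; luminescence read.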

[10] = qHTS assay for cell viability of the p53RE-bla HCT-116 cell line (AID 743292); also: % is scaled to controls: 0 for no effect and ±100 for the full control effect; nearly all actives have a fitted effect of over 55% in size
Method in brief: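 HCT-116 p53RE-bla cells seeded 4,000/well; 5 h at 37 C; compound (DMSO) added; 16 h at 37 C; CellTiter-Glo added, 30 min RT; luminescence read.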

[11] = biological target: Nuclear receptor subfamily 1 group I member 2 (Rattus norvegicus) (UniProt Q9R1A7); test: qHTS assay for small molecule activators of the rat pregnane X receptor (rPXR) signaling pathway (AID 651751; call rule not given here; also: 0% is about no effect); settings: rPXR reporter cells, luciferase (One-Glo), 24 h
[12] = qHTS assay for small molecule activators of the human pregnane X receptor (PXR) signaling pathway (AID 720659; call rule not given here; also: 0% is about no effect)
[13] = qHTS assay for small molecule disruptors of the mitochondrial membrane potential - 5 hr assay (AID 651755; calls by dose curve; also: % is scaled to controls: 0 for no effect and ±100 for the full control effect; nearly all actives have a fitted effect of over 40% in size)
Method in brief: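 HepG2 cells (2,000/well), attached overnight, exposed to compound 5 hr at 37C, then Mito-MPS dye 30 min. Fluorescence read for monomers (490/535 nm) and aggregates (540/590 nm).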

[14] = qHTS assay to identify small molecules that stimulate interleukin-8 (IL-8) secretion (AID 651758; active = well fitted activation curve with a large enough effect in the signal ratio; the % refers to the signal ratio; also: 0% is about no effect)
Method in brief: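 THP-1 cells (2000/well) exposed to compound 16 h at 37 C; secreted IL-8 then detected by HTRF with cryptate- and XL665-labelled anti-IL-8 antibody pair after 1-3 h at room temperature.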

Sequence of Peroxisome proliferator-activated receptor alpha (Homo sapiens) (Q07869 whole entry, looked up, the tested form may be a part): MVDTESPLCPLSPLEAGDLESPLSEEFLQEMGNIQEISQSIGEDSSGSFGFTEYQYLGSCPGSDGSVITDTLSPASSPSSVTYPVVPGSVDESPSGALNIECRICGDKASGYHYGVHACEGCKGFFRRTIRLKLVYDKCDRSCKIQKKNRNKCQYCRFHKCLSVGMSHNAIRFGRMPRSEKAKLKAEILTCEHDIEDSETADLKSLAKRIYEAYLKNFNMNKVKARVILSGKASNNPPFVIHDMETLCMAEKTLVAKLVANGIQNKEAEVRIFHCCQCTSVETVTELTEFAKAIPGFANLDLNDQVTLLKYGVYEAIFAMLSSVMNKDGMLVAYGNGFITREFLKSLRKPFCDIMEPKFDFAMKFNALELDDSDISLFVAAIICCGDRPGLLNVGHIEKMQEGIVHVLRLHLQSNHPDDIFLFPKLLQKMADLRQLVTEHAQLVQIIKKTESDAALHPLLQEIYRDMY
Sequence of Tumor necrosis factor (Homo sapiens) (P01375 whole entry, looked up): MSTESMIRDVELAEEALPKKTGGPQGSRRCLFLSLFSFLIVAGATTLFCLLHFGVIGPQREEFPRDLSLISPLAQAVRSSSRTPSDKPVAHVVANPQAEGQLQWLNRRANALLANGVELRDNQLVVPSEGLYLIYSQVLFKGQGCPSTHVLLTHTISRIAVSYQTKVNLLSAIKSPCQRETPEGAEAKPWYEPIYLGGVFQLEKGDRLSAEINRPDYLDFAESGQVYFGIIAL
Sequence of Nuclear receptor ROR-gamma (Homo sapiens) (P51449 whole entry, looked up): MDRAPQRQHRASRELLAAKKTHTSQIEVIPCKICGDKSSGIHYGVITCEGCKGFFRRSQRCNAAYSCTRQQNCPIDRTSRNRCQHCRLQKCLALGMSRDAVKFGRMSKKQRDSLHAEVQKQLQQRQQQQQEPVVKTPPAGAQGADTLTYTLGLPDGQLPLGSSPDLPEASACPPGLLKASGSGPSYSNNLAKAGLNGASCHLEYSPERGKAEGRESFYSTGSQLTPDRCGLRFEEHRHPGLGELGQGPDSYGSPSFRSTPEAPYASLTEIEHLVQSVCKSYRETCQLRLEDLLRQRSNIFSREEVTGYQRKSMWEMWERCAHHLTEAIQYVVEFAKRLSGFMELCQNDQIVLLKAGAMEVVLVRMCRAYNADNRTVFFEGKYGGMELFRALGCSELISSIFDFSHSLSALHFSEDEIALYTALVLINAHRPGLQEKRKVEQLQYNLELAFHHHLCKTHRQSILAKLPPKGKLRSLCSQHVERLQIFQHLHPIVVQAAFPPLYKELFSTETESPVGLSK
Sequence of Nuclear receptor subfamily 1 group I member 2 (Rattus norvegicus) (Q9R1A7 whole entry, looked up): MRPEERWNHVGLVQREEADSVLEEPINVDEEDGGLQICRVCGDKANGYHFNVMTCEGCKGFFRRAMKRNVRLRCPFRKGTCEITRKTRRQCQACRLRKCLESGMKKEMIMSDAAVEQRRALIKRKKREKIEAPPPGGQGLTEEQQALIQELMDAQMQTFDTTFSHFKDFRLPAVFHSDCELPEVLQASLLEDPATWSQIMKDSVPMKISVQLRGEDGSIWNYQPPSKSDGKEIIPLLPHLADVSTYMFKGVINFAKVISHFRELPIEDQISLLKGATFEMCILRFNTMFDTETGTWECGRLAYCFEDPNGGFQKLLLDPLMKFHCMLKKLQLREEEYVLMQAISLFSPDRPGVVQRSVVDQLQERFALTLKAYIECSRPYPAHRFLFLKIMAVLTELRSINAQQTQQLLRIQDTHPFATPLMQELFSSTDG

Cc1cccc(Br)c1
inactive: Potency [1] | Potency [2] | activation [3] 0.194% | max response [4] -5.52% | Potency [5] | outcome [6] | Potency [7] | max response [8] 6.53% | max response [9] 1.57% | Potency [10] | max response [11] -3.61% | outcome [12]

NC(N)=S
inactive: Potency [1] | activation [3] 0.321% | max response [4] -4.91% | outcome [6] | Potency [7] | max response [8] -0.0983% | max response [9] -3.49% | Potency [10] | max response [11] -3.24% | outcome [12]

O=C(O)c1ccc(Cl)c(Cl)c1
inactive: Potency [13] | Potency [2] | Potency [14] | activation [3] 1.84% | max response [4] -5.43% | Potency [5] | outcome [6] | Potency [7] | max response [8] -1.66% | max response [9] 1.65% | Potency [10] | max response [11] -0.362% | outcome [12]

CC(=O)c1ccccc1[N+](=O)[O-]
inactive: Potency [13] | Potency [2] | Potency [14] | activation [3] -0.15% | max response [4] -1% | Potency [5] | outcome [6] | Potency [7] | max response [8] -1.99% | max response [9] 7.31% | Potency [10] | max response [11] 1.69% | outcome [12]

c1ccsc1
inactive: Potency [13] | Potency [2] | Potency [14] | activation [3] -0.706% | max response [4] -6.32% | Potency [5] | outcome [6] | Potency [7] | max response [8] 9% | max response [9] 6.51% | Potency [10] | max response [11] -1.04% | outcome [12]

Nc1cccc(C(F)(F)F)c1
inactive: Potency [13] | Potency [2] | Potency [14] | activation [3] 0.706% and 0.403% | Potency [5] | outcome [6] | Potency [7] | max response [8] 1.34% and -3.53% | Potency [10] | max response [11] -1.26% and 1.53%

OC/C(Br)=C(\Br)CO
inactive: Potency [13] | Potency [2] | Potency [14] | activation [3] -1.6% | Potency [5] | outcome [6] | Potency [7] | max response [8] 1.49% | max response [9] 0.0424% | Potency [10] | max response [11] 0.247% | outcome [12]

CC(C)CCOC(=O)/C=C/c1ccccc1
inactive: Potency [1] | Potency [2] | activation [3] 0.411% | max response [4] 0.372% | Potency [5] | outcome [6] | Potency [7] | max response [8] 5.13% | max response [9] -10.1% | Potency [10] | max response [11] 0.15% | outcome [12]

COc1cccc(N)c1
inactive: Potency [1] | Potency [2] | max response [4] -3.67% | Potency [5] | outcome [6] | Potency [7] | max response [8] 10.6% | max response [9] -0.119% | Potency [10] | max response [11] 12.1% | outcome [12]

Cc1cc([N+](=O)[O-])ccc1N
inactive: Potency [1] | activation [3] 0.911% | max response [4] -7.44% | outcome [6] | Potency [7] | max response [8] -20.9% | max response [9] -5.02% | Potency [10] | max response [11] 2.26% | outcome [12]

CCCCC(CC)COC(=O)CCCCC(=O)OCC(CC)CCCC (centres undefined)
inactive: Potency [1] | Potency [2] | activation [3] -0.729% and -3.02% | max response [4] -4.18% and -1.05% | outcome [6] | max response [8] 11.7% and -4.79% | max response [9] -4.22% and -9.58% | Potency [10] | max response [11] 3.13% and -1.3% | outcome [12]

CC(=O)CCc1ccccc1
inactive: Potency [1] | Potency [2] | max response [4] 0.48% | Potency [5] | outcome [6] | Potency [7] | max response [8] 0.255% | max response [9] 0.331% | Potency [10] | max response [11] 3.15% | outcome [12]

Cc1ccco1
inactive: Potency [1] | Potency [2] | activation [3] -0.591% | Potency [5] | outcome [6] | max response [8] -4.14% | max response [9] 3.18% | Potency [10] | max response [11] -0.023% | outcome [12]

CCCCC(CC)C(=O)O (centres undefined)
inactive: Potency [1] | Potency [2] | max response [4] -2.43% | Potency [5] | outcome [6] | Potency [7] | max response [8] -5.11% | max response [9] -7.06% | Potency [10] | max response [11] 1.13% | outcome [12]

CCc1ccccc1O
inactive: Potency [1] | Potency [2] | activation [3] -0.147% | max response [4] -2.08% | Potency [5] | outcome [6] | max response [8] 4.85% | max response [9] -0.782% | Potency [10] | max response [11] -3.4% | outcome [12]

O=Cc1ccc(C(=O)O)cc1
inactive: Potency [1] | Potency [2] | activation [3] -0.237% | max response [4] -5.11% | Potency [5] | outcome [6] | max response [8] -13.7% | max response [9] -0.895% | Potency [10] | max response [11] -2.3% | outcome [12]

ICCc1ccccc1
inactive: Potency [1] | Potency [14] | activation [3] 3.65% | max response [4] -1.29% | Potency [5] | outcome [6] | Potency [7] | max response [8] 3.37% | max response [9] -14.1% | Potency [10] | max response [11] -1.67% | outcome [12]

NCCCCCCN
inactive: Potency [1] | Potency [2] | activation [3] 0.0666% | max response [4] -4.8% | Potency [5] | outcome [6] | Potency [7] | max response [8] -0.206% | max response [9] 10.3% | Potency [10] | max response [11] 2.77% | outcome [12]
